Tau FP inhib – inhibitors of human tau fibril formation; Potency, µM (top dose mostly 57.7 µM), hits mostly inhibitors; actives 0.39% (n = 280,000); AID 1468; K18 P301L tau heparin fibrillization, Alexa594 FP, 6 h; also: nearly all actives have a fitted effect of over 55% in size
Target sequence (P10636 561-689 P618L limits assumed): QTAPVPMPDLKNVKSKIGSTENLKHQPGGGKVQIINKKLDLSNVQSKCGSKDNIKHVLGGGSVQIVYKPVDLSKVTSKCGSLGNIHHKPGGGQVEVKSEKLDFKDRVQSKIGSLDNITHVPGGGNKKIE
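Recombinant K18 P301L […], labeled with Alexa 594 at 0.24 uM over 15 uM unlabeled; heparin inducer 20 uM final; 37 C, 6 hr; FP endpoint.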
JMJD2E inh – blocks human JMJD2E demethylase activity; B2RXH2; actives 1.6% (n = 230,000); Potency, µM (highest dose often 57.1 µM), most hits filed as inhibitors; JMJD2E catalytic domain, FDH-coupled NADH fluorescence (FDH is formaldehyde dehydrogenase); also: nearly all actives have a fitted effect of over 50% in size
Target sequence (B2RXH2 1-337 limits assumed): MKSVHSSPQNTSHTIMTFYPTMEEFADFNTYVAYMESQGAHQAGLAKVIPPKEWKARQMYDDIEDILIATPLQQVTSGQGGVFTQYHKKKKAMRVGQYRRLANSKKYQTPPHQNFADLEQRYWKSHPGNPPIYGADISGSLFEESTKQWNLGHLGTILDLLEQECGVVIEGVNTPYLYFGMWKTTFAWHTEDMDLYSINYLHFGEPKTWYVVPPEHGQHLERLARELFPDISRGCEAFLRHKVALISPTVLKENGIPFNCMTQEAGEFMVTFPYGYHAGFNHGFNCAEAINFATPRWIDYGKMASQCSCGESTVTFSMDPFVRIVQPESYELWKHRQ
Tau fibril ThT – tau fibrillization inhibition (ThT binding) | recombinant tau K18 P301L, heparin-induced fibrillization, ThT fluorescence | Potency, µM (series often up to 57.4 µM), hits mostly inhibitors | actives 2.1% (n = 270,000); also: nearly all actives have a fitted effect of over 55% in size
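Aggregation was driven by heparin (20 uM final) acting on recombinant tau […] bearing P301L in 100 mM sodium acetate pH 7; fibrils were detected with Thioflavin T.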
TRb-SRC2 inh – inhibitors of human thyroid hormone receptor beta-SRC2 interaction; P10828; actives 0.065% (n = 280,000); AID 1469; Potency, µM (titrated, usually from 106 µM), most hits filed as inhibitors; TRbeta-SRC2 peptide binding, fluorescence polarization; receptor liganded with 1 µM T3; also: nearly all actives have a fitted effect of over 50% in size
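Fluorescence polarization of 20 nM Texas Red SRC2 peptide (20-aa NR interaction domain) bound to 0.6 uM human TRb ligand-binding domain, with 1 uM T3, after 5 hr at ambient temperature; inhibition seen as decreased polarization.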
Tau fluor counter – counter-screen for tau fibril formation inhibitors. tau K18 P301L (four-repeat tau fragment) Alexa594 fluorescence, heparin fibrillization. Potency, µM (highest dose often 57.7 µM). actives 0.93% (n = 280,000); also: nearly all actives have a fitted effect of over 55% in size
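Human K18 P301L tau (15 uM unlabeled plus 0.24 uM Alexa 594-labeled, final) in 100 mM sodium acetate pH 7 was mixed with compound and 20 uM heparin and incubated 6 hr at 37 C.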
TexasRed fluor – counter-screen for TRb-SRC2 inhibitors: fluorescence interference; TRb/SRC2 Texas Red total fluorescence interference; Potency, µM (titrated, usually from 106 µM); actives 0.29% (n = 280,000); active = well fitted curve in either direction with a large enough effect; inconclusive = small, poorly fitted or top-dose-only effect
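Flags fluorescent or light-absorbing compounds by total fluorescence, S + 2P, at 555 nm excitation and 632 nm emission. Mixture: 20 nM Texas Red SRC2 peptide, 0.6 uM human TRb LBD, 1 uM T3, 5% DMSO; compound exposure 5 h at ambient temperature.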
A number is an active result; n = inactive; u = inconclusive; x = no result given; ! = a repeat was not active; [ ] = remark or other dose. Hits are enriched below; roughly 3.5% of the tested compounds scored in any of these assays. Unless noted, calls follow the shape of the dose curve; as a rule, active = well fitted curve in the direction sought with a large enough effect; inconclusive = small, poorly fitted or top-dose-only effect, or another doubt; inactive = no such curve, though single readings can be large; an effect the other way counts as inactive or inconclusive.

SMILES	Tau FP inhib	JMJD2E inh	Tau fibril ThT	TRb-SRC2 inh	Tau fluor counter	TexasRed fluor
CCCOCC(O)CCc1n[nH]c(=S)n1-c1ccccc1 (configuration not stated)	n	n	n	n	n	n
CC1CCN(c2nc3c(c(=O)n(C)c(=O)n3C)n2CCSc2nc3ccccc3o2)CC1	n	n	n	n	n	n
C=CCN1C(=O)/C(=C\C=C2\N(C)c3ccccc3C2(C)C)SC1=S	n	n	u	n	n	u
COc1ccc2c(c1)c1ccc3c(c1n2C)C(=O)C=CC3=O	16µM	n	5µM	n	3.5µM[quencher]	n
Cc1[nH]oc(=O)c1N=Nc1ccccc1	u	n	25.1µM	n	n	n
CC(N=Cc1cc([N+](=O)[O-])ccc1O)c1ccccc1 (configuration not stated)	n	n	n	n	n	n
O=C1/C(=C/c2c[nH]c3ccccc23)CCC/C1=C\c1c[nH]c2ccccc12	n	u	u	n	7.9µM[quencher]	n
COc1ccc(OC)c2c1C(=O)C(Cl)=C(Cl)C2=O	18µM	u	4.5µM	n	u	n
Cc1nc(N)sc1-c1csc(Nc2ccccc2)n1	u	n	11.2µM	n	25.1µM[quencher]	n
O=C(CN1C(=O)CSCC1=O)Nc1ccc2c(c1)OCO2	n	n	n	n	n	n
Cc1ccc(S(=O)(=O)N(C(=O)c2ccco2)c2cc3sc(=O)oc3c3ccccc23)cc1	22.4µM	14.1µM	14.1µM	n	u	n
CCN(CC)c1ccc(NC(=O)C(NS(=O)(=O)c2cccs2)C(C)C)c(C)c1 (configuration not stated)	n	x	u	n	n	4.5µM[quencher]
O=C(N/N=C/c1cc(Cl)ccc1O)c1ccncc1	n	12.6µM	n	n	n	n
CC[C@H](C)[C@H](NS(=O)(=O)c1ccc(C)cc1)C(=O)N1CCC(C(=O)N[C@H](C(=O)O)C(C)C)CC1	n	n	n	n	n	n
O=C(NCC(c1cccnc1)N1CCc2ccccc2C1)C(=O)Nc1ccc(F)cc1F (configuration not stated)	n	x	u	u	n	2.8µM[quencher]
O=C(O)c1ccc2c(c1)N(Cc1ccc(F)cc1)C(=O)c1ccccc1S2	n	n	n	n	n	n
CCCn1c(/C=N/Nc2nc3ccccc3[nH]2)nc2ccccc21	u	u	u	n	u	n
Cc1ccccc1OCCSc1nc(C)c(Cc2ccccc2)c(=O)[nH]1	n	x	n	u	n	3.2µM[quencher]
CCC1CN(C(=O)N2CCC(C(=O)N3CCN(c4cccc(C)c4C)CC3)CC2)c2ccccc2O1 (configuration not stated)	n	x	n	n	5µM[quencher]	n
CCOc1ccc2c(c1)-c1c(ssc1=S)C(C)(C)N2C	n	n	14µM	n	13µM[quencher]	n
Cc1ccc(/C=C2\SC(=S)N(Cc3ccccc3)C2=O)o1	u	n	15.8µM	n	u	n
CCOc1ccc(C(=O)NCC(=O)OCc2c(C)noc2C)cc1	n	n	n	n	n	n
CCN(CC)c1cc(C)c2cc(NC(=O)c3cccc(OC)c3OC)ccc2n1	n	x	u	n	u	n
COc1ccc(C(=O)N(NC(=O)Oc2ccccc2)C(C)(C)C)cc1	n	n	n	n	n	n
CCC(Oc1ccccc1)C(=O)N1CCC(C(N)=O)CC1 (configuration not stated)	n	n	n	n	n	n
SMILES	Tau FP inhib	JMJD2E inh	Tau fibril ThT	TRb-SRC2 inh	Tau fluor counter	TexasRed fluor
COC/C=C/C1=CC2=CC(=O)C(C)(OC(=O)c3cnc4ccccc4n3)C(=O)C2=CN1CCN1CCOCC1 (configuration not stated)	u	13µM!	16µM	n[11.2 µM]	u	n[11.2 µM]
COc1cc(CNc2ccc3[nH]c(=O)[nH]c3c2)cc(Cl)c1OCC(=O)NC(C)(C)C	u	u	11µM	n	u	n
CC12CC(O)C3c4ccc(O)cc4CCC3C1CCC2=O (configuration not stated)	n	n	n	n	n	n
Cc1cc(C)c2c(CC(=O)NCCc3ccccc3)coc2c1	n	n	n	n	n	n
COc1ccc(-c2nc(SCC(=O)Nc3ccc4c(c3)OCCO4)c(-c3ccc(C)cc3)[nH]2)cc1OC	n	x	u	n	7.94µM[quencher]	n
C=CC1=C(C)C2=NC1=CC1=NC(=CC3=NC(=CC4=NC(=C2)C(C)=C4CCC(=O)O)C(CCC(=O)O)=C3C)C(C=C)=C1C.[Zn]	20µM	u	6.3µM	13µM	14µM[quencher]	28µM[fluorescent]
COc1ccc(N(CC(=O)NC2CCCC2)C(=O)CCC(=O)Nc2cc(C)on2)c(OC)c1	n	n	n	n	n	n
CCCOC(=O)c1ccc(Oc2cn[nH]c2-c2ccc(O)cc2O)cc1	u	u	u	n	5µM[quencher]	n
CC(CCO)Nc1nc2c(c(=O)n(C)c(=O)n2C)n1Cc1cccc(Br)c1 (configuration not stated)	n	n	n	n	n	n
O=C(O)c1ccc(Nc2cc(Cl)c3nonc3c2[N+](=O)[O-])cc1	n	n	7.08µM	n	u	n
S=c1nc(-c2cc(Cl)ccc2Cl)[nH][nH]1	n	n	n	n	n	n
COC(=O)C(CN)c1c[nH]c2ccc(OC)cc12 (configuration not stated)	n	x	n	n	n	n
CC1=Nc2ccccc2/C1=C\c1nc(-c2ccc(C(F)(F)F)cc2)oc1O	n	n	13µM	n	11µM[quencher]	n
COc1ccc(NC(=O)c2ccc3c(c2)NC(=O)CS3)cc1S(=O)(=O)Nc1ccc(Br)cc1	28µM	u	n	n	u	n
Cc1ccc(-n2ncc3c(NCCCN4CCOCC4)ncnc32)cc1	n	x	n	n	n	n
CCC(=O)NC(c1cccs1)c1ccc2cccnc2c1O (configuration not stated)	n	25µM	n	n	n	n
CCC(=O)N(CCC(Cc1ccccc1)c1ccc2c(c1)OCO2)Cc1ccccc1F (configuration not stated)	n	n	n	n	n	n
CCCCCCCCCCCCCCCCCC(N)=O	x	x	x	n	x	n
COc1cc2[nH]c(C(=O)NN)c(N)c2cc1OC	u	u	15.8µM	n	22.4µM[quencher]	n
Cn1nnnc1SCc1cn2cccnc2n1	n	u	n	n	n	n
COCCn1c(=NC(=O)C(C)(C)C)sc2cc([N+](=O)[O-])ccc21	n	n	n	n	n	n
COc1ccc(N(C)C(=O)c2cc3c(s2)-c2ccccc2S(=O)(=O)C3)cc1	n	n	x	n	u	n
CC(=O)/C(N=Nc1nc2c([nH]1)c(=O)n(C)c(=O)n2C)=C(\C)O	n	n	u	n	n	n
Cc1ccc(C(=O)Nc2nc(=O)[nH]s2)cc1	n	n	n	n	n	n
CCC/C=N/Nc1nc2ccccc2s1	n	n	u	n	u	n
